ADAM17 inh = inhibits human ADAM17; P78536; recombinant ADAM17, EDANS/DABCYL FRET peptide cleavage; inhibition, % at 6.95 µM; 0.83% of 370,000 active;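 active = inhibition above the mean of compounds lying between control limits plus 3 SD, set per campaign, cut at about 8.5% in these data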;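 also: 0% = DMSO-only wells as the low control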
Target sequence (P78536 215-824 limits assumed): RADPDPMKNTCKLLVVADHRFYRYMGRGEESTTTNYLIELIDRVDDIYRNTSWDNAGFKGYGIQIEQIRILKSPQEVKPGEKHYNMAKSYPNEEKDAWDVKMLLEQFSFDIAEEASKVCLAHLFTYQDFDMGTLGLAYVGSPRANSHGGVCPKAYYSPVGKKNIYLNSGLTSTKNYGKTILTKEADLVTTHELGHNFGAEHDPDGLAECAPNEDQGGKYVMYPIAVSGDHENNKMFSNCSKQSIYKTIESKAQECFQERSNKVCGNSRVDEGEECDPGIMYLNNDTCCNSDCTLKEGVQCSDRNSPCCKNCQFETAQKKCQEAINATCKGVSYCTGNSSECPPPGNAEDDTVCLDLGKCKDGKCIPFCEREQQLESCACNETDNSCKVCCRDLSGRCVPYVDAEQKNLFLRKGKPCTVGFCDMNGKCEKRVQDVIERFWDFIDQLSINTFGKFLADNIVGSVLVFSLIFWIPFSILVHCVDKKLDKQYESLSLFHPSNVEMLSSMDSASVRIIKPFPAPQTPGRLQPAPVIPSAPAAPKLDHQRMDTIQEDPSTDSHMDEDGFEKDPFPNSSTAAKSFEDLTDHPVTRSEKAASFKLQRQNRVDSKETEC
AHR act = activates the human aryl hydrocarbon receptor; AHR-responsive luciferase reporter cells, luminescence; AID 2796; 2.5% of 320,000 active; activation, % at 5 µM; in the data active = activation above about 47%;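 also: 0% = vehicle wells and 100% = reference agonist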
KLK7 zymogen act = activates the human kallikrein-7 zymogen. AID 652039. 0.9% of 370,000 active. activation, % at 7 µM. purified proKLK7, EDANS-DABCYL substrate fluorescence; 100% is mature enzyme control, 0% vehicle. P49862;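 active = activation above the mean of all tested compounds plus 3 SD, computed per campaign excluding outliers beyond control limits, cut at about 13% in these data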
GRIN3A LBD mod = modulators (binders) of human NR3A ligand-binding domain; AID 1259313; 2.5% of 340,000 active; NR3A LBD differential scanning fluorimetry, Tm shift; 0% = protein alone, 100% = glycine-bound protein; Tm shift relative to glycine control, % at 25 µM;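 active = melting temperature shift of at least 10% of the positive control shift, at one fixed dose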
rCAG binder = molecules binding r(CAG) RNA repeats. 1.3% of 370,000 active. inhibition, % at 3 µM. r(CAG) RNA repeat, TO-PRO-1 dye displacement fluorescence. AID 651821;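 active = inhibition above the plate cutoff, the mean of all test compounds on that plate plus 3 SD, cut at about 35% in these data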;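 also: 0% = DMSO alone and 100% = 100 µM mitoxantrone as full dye displacement; higher means more dye released from RNA so lower well fluorescence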
ADAM10 inh = inhibitors of human ADAM10 | O14672 | inhibition, % at 7 µM | recombinant ADAM10, EDANS/DABCYL FRET peptide cleavage, 3 h | 0.62% of 370,000 active;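 active = inhibition above a per-campaign cutoff equal to the mean of compounds falling between control-based bounds plus 3 SD, cut at about 20% in these data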;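 also: 0% = DMSO wells while the 100% control is not disclosed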
Starred values were filed as active, the others as inactive; i = inactive; / = no result given. Shown are actives, neighbours in structure and some others; about 7% of the full set was active somewhere.

SMILES | ADAM17 inh | AHR act | KLK7 zymogen act | GRIN3A LBD mod | rCAG binder | ADAM10 inh
Cc1ccc(NC(=O)c2cc(S(=O)(=O)NCCC3=CCCCC3)ccc2F)cc1F | 10* | 9 | 0 | 17* | 2 | 25*
COc1ccc(NC(=O)c2sccc2-n2cccc2)cc1 | -3 | 26 | 0 | 0 | -5 | -4
c1csc(-c2csc(-c3cccs3)n2)c1 | -4 | 25 | -2 | 1 | 2 | -20
COc1ccccc1CC(=O)Nc1ccc(S(=O)(=O)N2CC(C)CC(C)C2)cc1 (configuration not stated) | 3 | 1 | 1 | -6 | 3 | 6
Cc1ccc(/C=N/Nc2nncc(-c3ccccc3)n2)o1 | -1 | -1 | 0 | 1 | 1 | 5
COc1ccccc1OCCCCOc1ccccc1C(C)=O | -2 | 37 | 0 | -8 | 2 | -19
COc1ccc(-c2nc3c(-c4ccccc4)cnn3cc2C)cc1F | -6 | -3 | 0 | 0 | -5 | -5
C[C@@H]1CN([C@H](C)CO)C(=O)c2cc(NC(=O)Nc3ccc(C(F)(F)F)cc3)ccc2O[C@H]1CN(C)S(=O)(=O)c1ccc(Cl)cc1 | 8 | 5 | -1 | 19* | 14 | 25*
CCOc1ccc(-c2nnc(-c3ccncc3)o2)cc1 | -10 | 61* | 1 | -4 | 1 | -46
CC1CCCN(C(=O)c2ccc3c(c2)OCO3)C1 (configuration not stated) | 4 | -1 | 0 | -1 | 0 | 5
COc1ccc(NC(=O)COc2ccc(-n3cnnn3)cc2)cc1OC | -2 | / | 1 | 11* | 1 | -2
COc1ccc(OC)c(/C=N\NC(=O)c2cc3c(ccc4ccccc43)o2)c1 | -48 | 20 | -80 | 22* | 7 | -157
Cn1nc(C(=O)Nc2ccc(Br)cc2)cc1C(=O)Nc1ccc(Br)cc1 | -3 | 65* | 0 | 3 | 1 | -2
COc1cccc(NC(=O)c2ccc3c(c2)OCCO3)c1 | -3 | / | 0 | 12* | -1 | 3
N#Cc1c(N(CCO)CCO)nc(N)c2c(N)nc3c(c12)CC(=O)N3Cc1cccs1 | / | 1 | / | -2 | / | /
CCN(CC)S(=O)(=O)c1ccc(C(=O)Nc2cccc(C)c2)cc1 | -4 | 6 | 0 | -36 | -4 | 1
COc1ccc(NC(=O)CCN2C(=O)C3CC=C(Cl)CC3C2=O)cc1 (configuration not stated) | -2 | -2 | 0 | 32* | 0 | -4
Cc1ccc(S(=O)(=O)c2cc3cc(Br)ccc3oc2=O)cc1 | 0 | -2 | 1 | 7 | -1 | 4
O=C(NCCc1c[nH]c2ccccc12)OCc1cn(-c2cccc(C(F)(F)F)c2)nn1 | 4 | / | 0 | / | 3 | 5
O=c1[nH]c(SCc2nc3c(cnn3-c3ccccc3)c(=O)[nH]2)nc2ccccc12 | -3 | / | 0 | -6 | 6 | -11
Cc1cc(-c2ccccc2)nc(N/N=C/c2ccc(O)cc2O)n1 | 3 | 1 | -1 | 11* | 17 | 5
COc1ccccc1N1C(=O)S/C(=C\c2ccc(C)s2)C1=O | 0 | 20 | -1 | 2 | 0 | 3
Cc1ccc(COC(=O)CN2C(=O)NC3(CCCCC3C)C2=O)cc1 (configuration not stated) | -1 | / | 0 | 11* | -6 | -6
CCOc1ccccc1NC(=O)CC1Nc2ccccc2NC1=O (configuration not stated) | -5 | 78* | -1 | -2 | 12 | -15
CSc1nc2ccccc2n1CC(=O)Nc1ccccc1 | 2 | 0 | 0 | 1 | 2 | -9
SMILES | ADAM17 inh | AHR act | KLK7 zymogen act | GRIN3A LBD mod | rCAG binder | ADAM10 inh
COc1ccc(C(=O)N2CCN(Cc3cn[nH]c3-c3ccc(OC)cc3F)CC2)cc1 | -1 | 2 | 0 | 48* | -8 | -3
CC(C)=CCc1c(O)cc(O)c2c1OC(c1ccc(O)cc1)CC2=O (configuration not stated) | 8 | 9 | 0 | 5 | 3 | 15
CCCCC1=CC2=CC(=O)C(C)(OC(=O)CC)C(=O)C2=CN1CCOC (configuration not stated) | / | 2 | / | 61* | / | /
Oc1ccc(N2CCN(Cc3cc4c(cc3Br)OCCO4)CC2)cc1 | 4 | 1 | 0 | 3 | 12 | 5
O=C(N/C(=N\O)c1ccccc1)Nc1ccc(Cl)cc1 | -6 | 1 | 0 | 23* | 0 | -3
O=[N+]([O-])c1ccccc1/C=C/C1Nc2cccc3cccc(c23)N1 | 0 | / | 0 | / | 22 | -4
COC(=O)COc1ccccc1C(N)=O | -5 | -1 | 0 | 3 | -4 | -13
N=c1n(CC(=O)c2ccc([N+](=O)[O-])cc2)c2ccccc2n1Cc1ccccc1 | -2 | 2 | 0 | -1 | 5 | 1
O=S(=O)(c1ccccc1)c1nc(Nc2cccc(O)c2)sc1Cl | 4 | 6 | 0 | 11* | 9 | 10
O=C(O)c1ccc(-c2nc(-c3ccc(Cl)cc3)cs2)cc1 | -6 | / | 0 | -6 | 6 | -15
O=C(OCc1cn(Cc2ccccc2C(F)(F)F)nn1)N1CCOCC1 | 0 | / | 1 | / | 0 | 4
CC(=O)Nc1ccc2nc(NC(=O)COc3ccccc3Cl)sc2c1 | -4 | 30 | 1 | 20* | 11 | -3
COc1cc(-c2nc3ccc(C)cn3c2Nc2ccc3c(c2)OCCO3)ccc1O | -206 | 8 | -6 | 23* | 6 | -386
O=[N+]([O-])c1cccc(-c2nc(NCc3ccccc3)c3ccccc3n2)c1 | 2 | 88* | 0 | 339* | 5 | 6
Fc1ccccc1/C=N/n1cnnc1 | 2 | 0 | -1 | 0 | 1 | 3
COc1ccc(S(=O)(=O)NNC(=O)c2sccc2-n2cccc2)cc1 | -2 | -1 | 0 | -1 | -1 | 0
CCn1c(=O)n(CC(=O)N2CCOCC2)c(=O)c2ccccc21 | -6 | / | 0 | / | 0 | -22
O=C(O)COc1ccccc1C=NNC(=O)Cc1cc(=O)[nH][nH]1 | 2 | / | 0 | / | 7 | -7
O=c1c2ccccc2nc(-c2ccccc2)n1CCCn1ccnc1 | -4 | 56* | 0 | 0 | -7 | 2
Cc1ccc(NC(=O)c2cccc3c2-c2ccccc2C3=O)c(C)c1 | 1 | / | 0 | / | 7 | 0
CC1CN(Cc2ccco2)C(=S)NC1=O (configuration not stated) | -3 | / | 0 | -1 | 0 | -10
CCCc1c(C)[nH]c2ccc(C(=O)O)cc2c1=S | -15 | / | 0 | 0 | 45* | -25
COc1cc(NC(=O)c2[nH]c(C)c(C(C)=O)c2C)c(OC)cc1Cl | -3 | / | / | / | / | 1
O=C(O)CCCN1C(=O)/C(=C\c2ccccc2OCc2ccccc2)SC1=S | 3 | -4 | 1 | 4 | 52* | 16
CCOC(=O)c1ccc(N2CCN(C(C)=O)CC2)c(NC(=O)c2cccnc2)c1 | 1 | 1 | 0 | -1 | -2 | 3
COc1cc(/C=C2/SC(=Nc3ccc(O)cc3)NC2=O)ccc1O | 0 | 1 | 0 | 27* | -2 | 4
COc1ccc(C)cc1NC(=O)Cc1c(C(=O)O)n(C)c2ccccc12 | -5 | 2 | 0 | 0 | 28 | -7
